Measurements as given in PubChem BioAssay (NCI).
Where “and” joins values, the source holds several entries; their conditions need not be identical. Identical values can stand only once. The panel holds about 83,000 compounds, 20% with a hit somewhere; the sample as a whole holds those more often.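 Activity criterion: percent growth below 10, measured after cells in 96-well plates were exposed to a single compound concentration for 48 hours.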 Calls of active or inactive are those of the source.

Each compound was assayed on CCRF-CEM leukemia (assay: NCI-60 one-dose screen, 48 h (100 = growth as untreated, 0 = no growth, -100 = all killed)). Conditions: 10 µM unless noted.
Experimental: Growth inhibition of the CCRF-CEM human tumor cell line is measured as a screen for anti-cancer activity. Cells are grown in 96 well plates and exposed to the test compound for 48 hours. Compounds are tested at a single concentration, which is 10^-5 M for most compounds. The reported endpoint is percent growth (GI% or GIPRCNT), where numbers from 0 - 100% represent growth inhibition, and numbers from -100% - 0 represent cell death. For example, a value of 40 represents 60% growth inhibition. A value of 0 means no net growth occurred over the course of the experiment. A value of -40 indicates 40% of cells at the beginning of the experiment died by the end of the experiment. A value of -100 means all cells are dead at the end of the experiment.
NCI-60 Human Tumor Cell Lines Screen was performed using the standard one-dose NCI protocol, which is described in more detail at https://dtp.cancer.gov/discovery_development/nci-60/default.htm.
Compounds with GIPRCNT values below 10 were considered active. Activity score was based on GIPRCNT using the following formula: […]
Score is 0 for GIPRCNT values of 100 or above, 50 for GIPRCNT values of 0, and 100 for GIPRCNT values of -100.
`COC(=O)c1nc(=S)[nH]c(C(=O)OC)c1C(=O)c1ccc(OC)cc1` was tested, and the growth was 101% (inactive).
With `CCNCc1ccccc1` the growth was 121% (inactive).
`CCCC(=O)Oc1ccc2ccccc2c1` was tested, and the growth was 90.2% (inactive).
`CCC(=O)Oc1ccc(OCc2ccccc2)cc1` was tested, and the growth was 62.9% (inactive) and 63.6% (inactive).
For `CCOC(=O)c1csc(N)n1`, the growth was 91% (inactive) and 98.5% (inactive).
In the case of `O=C1C=CC(=O)N1Cc1ccco1`, the growth is reported as 101% (inactive).
With `C/C=C/C(=O)OCCCCCCCCCCCC` the growth was 117% (inactive).
`Cc1ccc([N+](=O)[O-])cc1Br` was tested, and the growth was 105% (inactive).
`CCCC(=O)Oc1ccc(CC)cc1` was tested, and the growth was 107% (inactive).
For `CC1(C)CC(=O)NC1=O`, the growth was 95.6% (inactive).
With `O=C1Cc2ccccc2C(=O)N1` the growth was 41.1% (inactive).
For `Cc1c(Cl)cc(Cl)c(N)c1Cl`, the growth was 95.5% (inactive).
`O=c1ccn2c(n1)OC1CC2OC1COC(c1ccccc1)(c1ccccc1)c1ccccc1` (stereo not given) was tested, and the growth was 81.8% [100 µM] (inactive).
For `COc1cc(Cl)ccc1C`, the growth was 91.9% (inactive).
With `COc1cc(NCCCCCCCNC(C)C)c2nccc(C)c2c1` the growth was 92.7% (inactive).
`CCOP(C)(=O)/C(Cc1ccc(OC)c(OC)c1)=N\O` (stereo not given) was tested, and the growth was 110% (inactive).
In the case of `COc1cc2c(cc1O)C(=O)CCCC2`, the growth is reported as 97.7% (inactive).
`OCc1cccc(F)c1` was tested, and the growth was 103% (inactive).
For `CCCCCCC(C)CC1=C(O)c2ccccc2C(=O)C1=O` (stereo not given), the growth was 33.3% (inactive).
For `CN(C=O)c1ccccc1`, the growth was 95.7% (inactive).
With `CC(=O)/C(N=Nc1ccc(S(=O)(=O)c2ccc(N=N/C(C(C)=O)=C(/C)O)cc2)cc1)=C(\C)O` the growth was 85.9% (inactive).
In the case of `COc1ccc(/C=N/Nc2nc3ccccc3s2)cc1`, the growth is reported as 34.7% (inactive).
With `CCN(CC)C(CC(=O)c1ccccc1)C(=O)c1ccccc1` (stereo not given) the growth was 30.4% (inactive).
In the case of `CCOC(=O)c1ccncc1`, the growth is reported as 108% (inactive).
In the case of `Nc1ccc(O)c(C(=O)O)c1`, the growth is reported as 106% (inactive).
`O=C(O)COc1ccccc1F` was tested, and the growth was 92.3% (inactive).
In the case of `C/C(CC(C)C)=N/NC(N)=S`, the growth is reported as 43.8% (inactive).
`O=C(O)C(Cc1ccc(OS(=O)(=O)Cc2ccccc2)cc1)NS(=O)(=O)Cc1ccccc1` (stereo not given) was tested, and the growth was 115% (inactive) and 112% (inactive).
With `O=C1C2=C(Nc3cc(Cl)ccc3N2)OC1c1c[nH]c2ccc(COc3ccccc3)cc12` (stereo not given) the growth was 64.1% (inactive).
`CC(C)=NOC(C)C(=O)O` (stereo not given) was tested, and the growth was 103% (inactive).
In the case of `NCCSSC/C=C\CSSCCN`, the growth is reported as 95.8% (inactive).
With `CS/C(=C\c1ccc(C(=O)c2ccc(C)cc2)n1C)S(C)=O` (stereo not given) the growth was 72.5% [100 µM] (inactive).
With `COc1ccc(S(=O)(=O)c2ccc(F)cc2)cc1` the growth was 84.6% (inactive).
With `O=c1[nH]c(=S)[nH]n1C(=S)n1[nH]c(=S)[nH]c1=O` the growth was 93.6% (inactive).
`CCC/C(=N/NC(N)=O)c1ccco1` was tested, and the growth was 97.8% (inactive).
In the case of `CCCCNC(=O)c1ccccc1C`, the growth is reported as 99.7% (inactive).
For `O=[N+]([O-])c1ccc(NC2CCCCC2)nc1`, the growth was 103% (inactive) and 96.3% (inactive).
`CCCCC/C(C)=N\NC(N)=S` was tested, and the growth was 41.1% (inactive).
`CC1CCC(=O)N1c1ccc(N)cc1` (stereo not given) was tested, and the growth was 107% (inactive).
With `CCOP(=O)(OCC)/C(C#N)=C/c1c(C)[nH]c2ccccc12` the growth was 89.6% (inactive).
